Test results: PubChem BioAssay AID1851 (National Center for Advancing Translational Sciences (NCATS), 2009)
Several values for one entry are separate records, joined by “and”; a condition that tells them apart may be missing. Equal entries are not always repeated. About 5,800 (36%) of roughly 16,000 compounds were called active. About 23% were inconclusive and are not listed. Calls come from the whole dose curve; as a rule, active = well fitted curve in the direction sought with a large enough effect; inconclusive = small, poorly fitted or top-dose-only effect, or effect the other way; inactive = no such curve, though single readings can be large or run the other way. This is one part of the list.

What follows are compounds tested against Cytochrome P450 2C19 (Homo sapiens) (UniProt P33261) (assay: Cytochrome panel assay with activity outcomes). Conditions: recombinant CYP, pro-luciferin dealkylation, luminescence, p450-cyp2c19; series mostly up to 57.1 µM; activity, negative = inhibition: at the top concentration.
% is set by controls: 0 for no effect and ±100 for the full control effect.

Sequence of Cytochrome P450 2C19 (Homo sapiens) (P33261 whole entry, looked up): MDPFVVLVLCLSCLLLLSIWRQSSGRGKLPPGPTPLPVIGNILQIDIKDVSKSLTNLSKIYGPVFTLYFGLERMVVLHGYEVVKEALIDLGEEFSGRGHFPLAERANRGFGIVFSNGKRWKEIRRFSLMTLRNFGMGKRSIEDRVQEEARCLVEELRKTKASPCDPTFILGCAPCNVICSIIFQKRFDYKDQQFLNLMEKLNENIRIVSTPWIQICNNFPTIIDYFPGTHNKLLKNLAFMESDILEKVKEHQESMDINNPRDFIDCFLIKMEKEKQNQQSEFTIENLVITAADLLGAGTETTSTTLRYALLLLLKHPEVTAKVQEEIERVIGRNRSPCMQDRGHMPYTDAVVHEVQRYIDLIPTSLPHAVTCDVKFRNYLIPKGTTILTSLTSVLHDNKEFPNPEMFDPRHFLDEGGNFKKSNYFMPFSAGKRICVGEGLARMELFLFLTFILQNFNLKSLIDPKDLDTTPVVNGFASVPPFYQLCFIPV

activity, negative = inhibition, inactive:
CN1CCCC[C@@H]1CCN1CCCCC1 26.3% [at 11.4 µM]
COC(=O)CNC(=O)CCCCC(=O)NCC(=O)OC -2.61%
Cc1nc2sccn2c(=O)c1Cl -25.7%
O=C(O)/C=C\C=C/c1ccc2c(c1)OCO2 23.6% [at 11.4 µM]
O=C(c1ccco1)N1CCC2(CCCN(Cc3ccccc3)C2)CC1 32.8%
N#Cc1ccc(CN2CCCC3(CCN(C(=O)c4cccc(F)c4)CC3)C2)cc1 -33.4%
O=C(c1cccc(F)c1)N1CCC2(CCCN(Cc3ccccc3)C2)CC1 -17%
O=C(c1cccc(F)c1)N1CCC2(CC1)CN(Cc1ccccc1)C2 -38.8%
O=C(c1cccc(F)c1)N1CCC2(CCCN(Cc3cc(C(F)(F)F)cc(C(F)(F)F)c3)C2)CC1 -21.3%
O=C(c1ccco1)N1CCC2(CCN(Cc3ccncc3)CC2)CC1 -37.6%
O=C(O)c1ccc2c(c1)C(=O)N(C(Cc1ccc(O)cc1)C(=O)O)C2=O (stereo unspecified) -26.8%
CC(=O)[C@@H]1CC[C@@H]2[C@@H]3C[C@H](C)C4=CC(=O)CC[C@@]4(C)[C@H]3[C@H](O)C[C@]21C -13.1% [at 25.6 µM]
NC(N)=N/N=C\c1ccc(O)c(C(=O)O)c1 16.2% [at 11.4 µM]
O=C(Nc1ccccc1)N1CC2(CCN(C(=O)c3cc(C(F)(F)F)cc(C(F)(F)F)c3)CC2)C1 22.7%
COc1c(F)c(F)c(C(=O)O)c(Nc2ccc(C)cc2)c1F -14.2%
COCC(=O)N1CCC2(CC1)CCN(C(=O)Nc1cccc(F)c1)CC2 -28.3%
CCOC(=O)NNC1CC(=O)N(c2ccc(OC)cc2)C1=O (stereo unspecified) 21.8%
CC(=O)Nc1ccc(N2C(=O)CC(c3ccccc3)CC2=O)cc1 0.0834%
CC(C)(C)NC[C@H](O)COc1cccc2c1CCC(=O)N2 1.37% [at 25.6 µM]
C[C@@H]1C(=O)N(C)C(=O)c2nc[nH]c21 18%
O=[N+]([O-])c1ccccc1N=Nc1c(O)[nH]c2ccc(S(=O)(=O)O)cc12 -23.2% [at 11.4 µM]
O=C(O)c1ccccc1C(=O)Nc1nccs1 22.9%
Nc1c2c(nc3ccccc13)CCC[C@H]2O -11.2%
Cc1sc(NC(=O)C2CCCCC2C(=O)O)c(C(N)=O)c1C (stereo unspecified) 7.52%
CN(C)c1ccc(O)c2c1C[C@H]1C[C@H]3[C@@H](N(C)C)C(=O)C(C(N)=O)=C(O)[C@]3(O)C(=O)C1=C2O -11.3% [at 25.6 µM]
Cc1ccccc1-n1nc2c(c1NC(=O)c1ccc(S(=O)(=O)N(C)C)cc1)CSC2 -4.86%
COc1ccc(Cc2nnc(NC(=O)c3ccc(Cl)c([N+](=O)[O-])c3)s2)cc1 14.1%
COc1ccc(-c2nc3cnc(Nc4cccc(OC)c4)nc3n(CCC#N)c2=O)cc1 -34.1%
Cc1ccccc1C(=O)NNC(=O)c1ccoc1C -22.2%
Fc1cccc(C2NC(=S)NC3=C2N2CCC3CC2)c1 (stereo unspecified) 7.94%
Cc1c(C2CCN(CCc3ccccc3)CC2)noc1-c1ccc(Cl)cc1 -37.6%
Clc1ccc2c(c1)N=C(N1CCNCC1)c1ccccc1N2 22.9%
Cc1cnc(CNc2ccnc(-c3ccoc3)n2)cn1 -24.7%
CCCN(C/C=C\I)[C@@H]1CCc2cccc(O)c2C1 -26.9%
Nc1ccc(N=Nc2c(S(=O)(=O)O)cc3ccccc3c2S(=O)(=O)O)cc1 1.46% [at 11.4 µM]
CO[C@H]1COC(=O)C/C=C\[C@H](C)[C@H](OC)COC(=O)[C@@H](C)COC(=O)C/C=C\[C@@H]1C -8.22% [at 11.4 µM] and -6.35% [at 11.4 µM]
C=CCN1CCc2c(cc(O)c(O)c2Cl)[C@H](c2ccccc2)C1 -40.1%
O=C(CCCN1C(=O)C2C3C=CC(C3)C2C1=O)N1CCN(c2ccccc2)CC1 (stereo unspecified) -27%
COc1ccc(Br)c2c1C[C@H](C(=O)O)CC2 39.7% [at 11.4 µM]
O=C1C=C[C@@H](O)[C@H]2[C@@H]3C(=O)N(c4cccc(Oc5ccccc5)c4)C(=O)[C@@H]3CC[C@H]12 -33.5% [at 11.4 µM]
O=C1C[C@@H](O)[C@@H](O)[C@H]2[C@@H]3C(=O)N(C[C@@H]4CCCO4)C(=O)[C@@H]3CC[C@H]12 43.9% [at 11.4 µM] and 16.6% [at 11.4 µM]
Cc1ccc(C(=O)NC(=S)Nc2cc(-c3nc4ccccc4s3)ccc2C)cc1 -17%
CCCS(=O)(=O)N1CCCC(C(=O)N2CCOCC2)C1 (stereo unspecified) 10.9%
c1cncc(-c2cncnc2NC2CCNCC2)c1 -38.4%
CS(=O)(=O)Nc1cccc(-c2cncnc2-n2ccnc2)c1 -13.4%
O=C(c1cnccn1)N1CCC2(CC1)CN(Cc1nccs1)C2 30.2%
COc1cccc(C=NC=Nc2cccc(OC)c2)c1 13.9%
O=c1c(-c2ccccc2)nc2cnc(N3CCOCC3)nc2n1Cc1cccs1 -32.2%
CC(C)(C=O)Cc1cc(C(C)(C)C)c(O)c(C(C)(C)C)c1 -36%
Cn1c(=O)c(-c2ccc(F)cc2)nc2cnc(Oc3ccccc3)nc21 30.5%
COc1ncc2ncc(=O)n(C)c2n1 4.02%
N[C@H](C(=O)O)c1nn[nH]n1 29.8%
CN1CCN(c2cc(-c3ccc(N(C)C)cc3)ncn2)CC1 -4.96%
CC1CCCC(C)N1CCNC(=O)Cn1nc(-c2ccccc2)ccc1=O (stereo unspecified) -25.2%
CC(=O)NNC(=O)C(O)(c1ccccc1)c1ccccc1 9.3%

AC50, inactive:
O=C(Nc1cccc(F)c1)N1CCCC2(CCNCC2)C1

AC50, active:
O=C(CSCc1ccccc1Cl)NN1C(=O)c2ccccc2C1=O 10 µM
CC(C)c1ccccc1-n1c(SCC(=O)N2CCN(c3ccccc3)CC2)nnc1-c1cccnc1 11.2 µM
Cn1c(SCC(=O)N/N=C/C=C\c2ccco2)nc2ccccc21 14.1 µM
COC(=O)[C@@H]1C[C@H]1[C@@H](NC(=O)c1cc(C)on1)c1ccccc1 15.8 µM
CCOc1cc(C)ccc1OCc1nnc(SCC(=O)c2cccc([N+](=O)[O-])c2)n1C 14.1 µM
Clc1ccc(Cc2nc(-c3cccnc3)no2)cc1 1.78 µM
Clc1cccc(Nc2nnc(-c3ccccc3)c3ccccc23)c1 0.794 µM
CC(C)(C)c1ccc(O)c(CN(Cc2cc(C(C)(C)C)ccc2O)C2CCCCC2)c1 1.58 µM
COC(=O)c1cc2c(ccn2-c2ccc(F)cc2)n1C(C)C 2 µM
COc1ccccc1COC(=O)Nc1c(C)nn(C)c1Cl 3.55 µM
CC(=O)Nc1ccc(S(=O)(=O)NC(CC(=O)NCCC2=CCCCC2)C(C)C)cc1 (stereo unspecified) 10 µM
CC1(C)Oc2ccc(NC(=O)c3ccco3)cc2O1 14.1 µM
Cc1ccc2cc(CCNC(=O)c3ccc(Br)o3)c(=O)[nH]c2c1 2.24 µM
Cc1cc(N)n(-c2ccc3ccccc3c2)n1 25.1 µM
Cn1c(SCC(=O)Nc2ccccc2)nc(O)cc1=O 22.4 µM
COC(=O)c1sccc1NC(=O)c1cc(-c2cc(C)ccc2C)nc2ccccc12 2.51 µM
CN1CCN(NC(=O)CN2C(=O)/C(=C/c3c(Cl)cccc3Cl)SC2=S)CC1 4.47 µM
Cc1ccccc1C(C(=O)NCc1ccccc1)N(Cc1ccco1)C(=O)c1ccccn1 (stereo unspecified) 3.55 µM
Cc1nn(C(C)C(=O)Nc2sc3c(c2C#N)CCCC3)c(C)c1[N+](=O)[O-] (stereo unspecified) 10 µM
CCN(CC(=O)NCc1cccs1)S(=O)(=O)c1ccc(C(C)C)cc1 5.62 µM
CC(NC(=O)c1ccccc1)c1nc2ccccc2n1Cc1ccccc1F (stereo unspecified) 8.91 µM
O=C(CCl)Nc1ccc(Oc2cnc3ccccc3n2)cc1 5.01 µM
COC(=O)[C@@]1(Cc2ccc(F)cc2)[C@H]2c3cc(C(=O)N4CCCC4)n(CCc4c[nH]c5ccc(OC)cc45)c3C[C@H]2CN1C(=O)c1ccccc1 7.94 µM
Cn1cc(-c2nc3cnc(N4CCNCC4)nc3n(Cc3ccc(F)cc3)c2=O)c2ccccc21 7.94 µM
COC(=O)CCSc1cc([N+](=O)[O-])cc2c1c(C1OCCS1)nn2-c1ccccc1 (stereo unspecified) 25.1 µM
CCOc1cc(-c2noc(N)c2C#N)cc(OCC)c1OCC 15.8 µM
CCOC(=O)c1cnn(-c2ccc(C(C)C)cc2)c1NC(=O)C1CCC1 10 µM
O=C(c1[nH]o[n+](=O)c1C(=O)c1csc2ccccc12)c1csc2ccccc12 1 µM
COc1ccccc1NC(=S)NC(=O)c1ccc(-c2ccc(Cl)cc2)o1 8.91 µM
N#CCSc1nc2ccc(N3CCCCC3)cc2c(=O)n1Cc1ccccc1 7.94 µM
COCCNC(=O)COc1ccc(Oc2ccccc2)cc1 11.2 µM
Clc1ccccc1-c1nc(-c2ccccc2)n[nH]1 17.8 µM
O=C(CN1CCc2ccccc21)NC(=O)NCc1ccco1 7.94 µM
O=S1(=O)C=C(SCc2cccc(Cl)c2)Nc2ccccc21 0.891 µM
COc1ccccc1N1CCN(CCCCNC(=O)c2ccc(-c3ccc(C(C)=O)cc3)cc2)CC1 15.8 µM
CN(C)C(=O)c1ccc(-c2cncnc2NCc2cccnc2)cc1 2.51 µM
Cc1ccc(-c2nn(-c3ccccc3)cc2CSC(=N)N)cc1 8.91 µM
O=C(c1ccc2c(=O)n(Cc3ccco3)c(=S)[nH]c2c1)N1CCN(c2ccccc2)CC1 2.24 µM
Cc1ccc(OCCCC(=O)N2CCOCC2)cc1 1.41 µM
COc1cccc(C(C(=O)Nc2ccc(F)cc2)N(C(=O)Cn2nnc3ccccc32)C2CC2)c1 (stereo unspecified) 20 µM
COC(=O)c1ccccc1NC(=O)c1ccc(Cn2cc(Cl)cn2)o1 1.12 µM
Cc1ccc(/C=C2\OC(=O)c3ccccc32)cc1 8.91 µM
Cc1cc(NC(=O)c2ccc(S(=O)(=O)Nc3ccccc3)cc2)no1 5.01 µM
CCOC(=O)c1c(NC(=O)/C=C/c2ccc3c(c2)OCO3)sc(C)c1CC 5.01 µM
Cc1ccc(S(=O)(=O)N(Cc2ccccc2)c2ccccc2C(=O)NCc2ccco2)cc1 3.55 µM
